Measured values reported in PubChem BioAssay AID1626 (SRMLSC, 2009).
“And” between values parts separate entries of the source, which are not always exact repeats. Identical values can stand only once. Hit rate of the full screen: of about 220,000 compounds, about 2,000 (0.91%) were called active. Roughly 2% stayed inconclusive and do not appear here. Cut-off read from the data, not from the text of the source: inconclusive = inhibition above about 80% without an active follow-up result; inactive = below that; test concentration not stated here. A selection follows. Results with a measured potency or affinity are listed apart.

assay: M. tuberculosis H37Rv growth inhibitors, H37Rv strain (AID 1626); conditions: hits give high values, concentration not given here;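 note: bacteria incubated seven days before Alamar blue readout; 0% = bacteria only wells and 100% = bacteria with antibiotic wells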

Compound	inhibition
COC(=O)CN(C#N)c1nc(N(C)C)nc(N(C)C)n1	-2.49% (inactive)
CCOC(=O)CN(C#N)c1nc(C)cc(C)n1	-5.87% (inactive)
CCCCCCN1CCN(c2ccccc2Cl)CC1	4.25% (inactive)
O=C(Nc1ccc(F)cc1F)Nc1ccccc1C(=O)NCCN1CCNC1=O	-7.32% (inactive)
CC(C)CCOCc1nc2sc3c(c2c(=O)[nH]1)CCC(C)C3 (stereo unspecified)	5.08% (inactive)
CCOC(=O)c1nc2sc3c(c2c(=O)[nH]1)CCCC3	6.3% (inactive) and 4.22% (inactive)
CCOC(=O)N1CCC(NC(=O)CS(=O)Cc2nc(-c3ccc(OC)c(OC)c3)oc2C)CC1 (stereo unspecified)	1.72% (inactive)
Cc1cc(N/N=C/c2ccccc2)nc(NCc2ccccc2)n1	7.85% (inactive)
Cc1cc(OC2CCCCC2)nc(NCc2ccccc2)n1	6.25% (inactive)
Cc1ccc(/C=N/Nc2cc(C)nc(NCc3ccccc3)n2)cc1	-1.4% (inactive)
CCCCNc1cc(C)nc(NCc2ccccc2)n1	8.03% (inactive)
COc1ccc(Nc2cc(C)nc(NCc3ccccc3)n2)cc1	20.5% (inactive)
Cc1cc(N2CCCCC2)nc(NCc2ccccc2)n1	11.8% (inactive)
COc1ccc(NC(=O)CCCCn2c(=O)[nH]c3ccccc3c2=O)cc1	-8.84% (inactive)
CCc1cc(C(=O)N2CCc3c([nH]c4ccccc34)C2c2ccc(OC)cc2F)no1 (stereo unspecified)	1.56% (inactive)
CC(=O)OC1c2ccccc2C(=O)N1Cc1ccccc1 (stereo unspecified)	-4.69% (inactive)
Cc1nc(SCCO)c2oc3ccccc3c2n1	10.1% (inactive)
Fc1ccc(CSc2ncnc3c2oc2ccccc23)cc1	15.6% (inactive)
Cc1nc(SCC(=O)Nc2ccc(F)cc2)c2oc3ccccc3c2n1	-5.02% (inactive)
Fc1cccc(CSc2ncnc3c2oc2ccccc23)c1	5.28% (inactive)
CCc1nc2c(c(=O)c3ccccc3n2C)c(=O)n1CCc1ccc(OC)cc1	19.9% (inactive)
O=C(NCc1nc(-c2ccc(C(F)(F)F)cc2)no1)Nc1ccc(OC(F)(F)F)cc1	-5.05% (inactive)
O=C(NCc1nc(-c2ccc(C(F)(F)F)cc2)no1)Nc1ccc(F)cc1F	8.4% (inactive)
COc1ccc(N(C(=O)CNC(=O)c2cccs2)C(C(=O)NCC2CCCO2)c2ccccc2)cc1OC (stereo unspecified)	-7.89% (inactive)

Compound	inhibition
Cc1ccc(C(=O)N2CCN(c3ccc([N+](=O)[O-])cc3-n3cccc3)CC2)cc1	33.7% (inactive)
O=C(c1ccc(F)cc1)N1CCN(c2ccc([N+](=O)[O-])cc2-n2cccc2)CC1	20.4% (inactive)
COCC(C)NC(=S)NC(=O)c1cc(S(=O)(=O)N2CCOCC2)ccc1C (stereo unspecified)	4.56% (inactive)
COc1cccc(NC(C(=O)Nc2cccc(C(C)=O)c2)c2ccccc2)c1 (stereo unspecified)	6.16% (inactive)
Cc1cc(C)c2nc(Nc3nc(-c4ccccc4)cc(=O)[nH]3)nc(C)c2c1	2.35% (inactive)
CC1CCc2cc(F)cc3c(=O)c(C(=O)O)cn1c23 (stereo unspecified)	14.4% (inactive)
Cc1c(-n2cc(C(=O)O)c(=O)c3cc(F)c(N4CCCC(O)C4)c(F)c32)c(=O)n(-c2ccccc2)n1C (stereo unspecified)	-0.64% (inactive)
CCOC(=O)c1cn(C2CC2)c2c(F)c(F)c(F)cc2c1=O	-2.19% (inactive)
O=C(O)c1cn(C2CCCCC2)c2ccccc2c1=O	-2.4% (inactive)
CCn1cc(C(=O)O)c(=O)c2cc(F)c(N3CCN(C(=S)NC(=O)c4ccc(F)cc4)CC3)cc21	15.9% (inactive)
Cc1cccc(-c2cc(=O)c(C(=O)O)cn2-c2ccc(F)cc2F)c1	-8.14% (inactive)
CC1CCCCC1NC(=O)COC(=O)CNC(=O)c1cccc(F)c1 (stereo unspecified)	-0.59% (inactive)
CP(=O)(O)CN1CCCCC1	-1.04% (inactive)
NS(=O)(=O)c1ccc(CCNC(=O)CSc2nc3ccccc3c(=O)n2CCN2CCOCC2)cc1	-2.17% (inactive)
O=C(O)c1ccccc1C(=O)NCCc1c(C(=O)O)[nH]c2ccc(F)cc12	-5.11% (inactive)
Cc1ccc(NC(=S)NCCc2ccc(F)cc2)c(C)c1	6.97% (inactive)
O=C(N/N=C/c1ccccc1F)NC1CCCCC1	6.4% (inactive)
CNC(=S)NNC(=O)c1noc(C)c1C(=O)N1CCN(C(c2ccccc2)c2ccccc2)CC1	4.63% (inactive)
O=C(NNC(=O)c1ccc(F)cc1F)c1ccc2c(c1)OCO2	-6.81% (inactive)
COc1cccc(-c2nnc(NC(=O)C(C)C)o2)c1	59.4% (inactive)
COc1ccccc1C(=O)Nc1nnc(-c2ccc(F)cc2)o1	9.06% (inactive)
COc1ccccc1C(=O)NNC(=O)c1ccc(Cl)cc1	0.09% (inactive)
O=C(Nc1nnc(-c2ccc(Cl)cc2)o1)Nc1ccccc1Cl	-6.02% (inactive)
O=C(Nc1nnc(-c2ccncc2)o1)c1ccccc1F	1.42% (inactive)

Compound	inhibition
COc1cccc(-c2nnc(NC(C)=O)o2)c1	7.53% (inactive)
Cc1ccc(-c2csc3nc(-c4ccncc4)[nH]c(=O)c23)cc1	3.27% (inactive)
Cc1cccc(N2CCN(C(=O)Cn3cccc3)CC2)c1C	3.88% (inactive)
Cc1ccc(/C=N/N2CCN(Cc3ccccc3)CC2)s1	-23% (inactive)
COc1ccc(C2=NOC(C)(c3nnc(-c4ccc(F)cc4)o3)C2)cc1 (stereo unspecified)	-6.66% (inactive)
Cc1ccc(Cc2cnc(N3C(=N)SC(c4ccccc4)C3=O)s2)cc1 (stereo unspecified)	1.22% (inactive)
Cc1cccc(CC2CC(=O)N(c3ncccn3)C2=O)c1 (stereo unspecified)	-7.53% (inactive)
CNc1ncc(Cc2ccccc2)s1	14.7% (inactive)
Cc1ccc(CC2CC(=O)N(c3ncccn3)C2=O)cc1 (stereo unspecified)	-1.69% (inactive)
O=C(CSc1nnnn1-c1ccccc1)Nc1ncc(Cc2ccccc2Cl)s1	0.66% (inactive)
Cc1ccc(CC2C(=O)N(c3ncccn3)C(=O)C2C)cc1 (stereo unspecified)	-0.53% (inactive)
Cc1cccc(Cc2cnc(NC(=O)c3ccc(C)o3)s2)c1	21.9% (inactive)
N#CCC(=O)Nc1ncc(Cc2ccccc2Cl)s1	5.63% (inactive)
CCCn1c(=S)[nH]c2cc(C(=O)N3CCc4ccccc4C3)ccc2c1=O	-2.54% (inactive)
CC(C)(C)OC(=O)N1CC(O)CC1C(=O)OCC(=O)c1ccccc1 (stereo unspecified)	-11.3% (inactive)
CC(O)CNC(=O)Cc1cc(=O)[nH]c(=O)[nH]1 (stereo unspecified)	-2.41% (inactive)
Cc1ccc2cc(CCNC(=O)C(C)(C)C)c(=O)[nH]c2c1	4.44% (inactive)
Cc1nn(C)cc1CN1CCC(CO)(CCOc2ccccc2)CC1	-0.32% (inactive)
Cc1ccc(CNC(=O)C2CNc3cc(C)ccc3O2)cc1 (stereo unspecified)	11.1% (inactive)
CC(C)CN(CCCNC(=O)CN1C(=O)COc2ccc(S(=O)(=O)N3CCCC3)cc21)CC(C)C	-2.35% (inactive)
CNC(=O)/C(C#N)=C\c1ccc(CNS(=O)(=O)c2ccccc2)o1	-2.69% (inactive)
COc1ccc(N2CCc3c(C)nc(SC)nc32)cc1	11% (inactive)
CSc1nc(C)c2c(n1)N(c1ccc(F)cc1)CC2	5.51% (inactive)
CC(C)(C)OC(=O)NCCc1nnc(SCc2cccc(Cl)c2)o1	13.5% (inactive)

Compound	inhibition
Cc1nc2nc[nH]n2c(=O)c1C/C=C/c1ccccc1	-3.13% (inactive)
Cc1nc2nc(N)nn2c(C)c1C/C=C/c1ccccc1	-9.36% (inactive)
Cc1ccnc(NC(=O)CCC(=O)N(CC(=O)NCc2ccccc2)Cc2cccs2)c1	6.51% (inactive)
Cc1cc2nccc(-c3ccncc3)n2n1	2.36% (inactive)
N#CCC1c2ccccc2CCN1C(=O)Nc1ccc(Cl)cc1 (stereo unspecified)	-4.15% (inactive)
N#CCC1c2ccccc2CCN1C(=O)Nc1cccc(C(F)(F)F)c1 (stereo unspecified)	-1.17% (inactive)
C=CCN=C1SCC(=O)N1S(=O)(=O)c1ccccc1	6.81% (inactive)
Cc1ccn2c(CNC(C)CCn3cccn3)c(C(=O)N3CCCCCC3)nc2c1 (stereo unspecified)	-0.19% (inactive)
Cc1nc(N2CCC(C)CC2)c2oc3ccccc3c2n1	10% (inactive)
Cc1nc(N2CCN(Cc3nc4ccccc4[nH]3)CC2)c2oc3ccccc3c2n1	-2.88% (inactive)
COc1ccccc1N1CCN(c2ncnc3c2oc2ccccc23)CC1	-5.65% (inactive)
Cc1nc(N2CCOCC2)c2oc3ccccc3c2n1	-2.79% (inactive)
CN(CC(=O)Nc1ccccn1)S(=O)(=O)c1ccc(Cl)cc1	-2.26% (inactive)
CN(C)/C=C1\N=C(c2ccccc2)OC1=O	8.41% (inactive)
CC(=O)Oc1ccc2c(=O)c(Oc3ccccc3)c(C)oc2c1OC(C)=O	-17.4% (inactive)
COc1ccc(-c2[nH]ncc2CNC(C)Cc2cccc(C)n2)cc1F (stereo unspecified)	0.91% (inactive)
CCOc1ccc(CCN2C(=O)C(=O)N([C@H](CCCN(C)Cc3ccccc3)CNCc3ccccc3)C[C@@H]2C(C)C)cc1	-12.7% (inactive)
O=C1NC[C@H](c2ccccc2)N(CCc2cccc(F)c2)C1=O	-4.05% (inactive)
COc1ccc(CNC(=O)[C@@H]2CC=C[C@@H]3CCN(Cc4ccc(Cl)c(Cl)c4)C(=O)[C@@H]32)cc1	6.56% (inactive)
Cc1ccc(CCN2CC(C(=O)NCCCN(C)Cc3ccccc3)CC2=O)cc1 (stereo unspecified)	2.65% (inactive)
Cc1cc(C)nc(NS(=O)(=O)c2ccc(NC(=O)c3ccco3)cc2)n1	3.55% (inactive)
O=C(Nc1ccc(Cl)cc1)OCc1cn(-c2ccc(Cl)cc2)nn1	-0.6% (inactive)
O=C(CCN1CCCCC1)N/N=C/c1c[nH]c2ccccc12	-4.97% (inactive)
Cc1ccc(C)c(N(C(=O)CS(=O)CC(=O)Nc2ccc3c(c2)OCO3)C(C)C(=O)NC2CCCC2)c1 (stereo unspecified)	-13.4% (inactive)
